# According to the supplement of paper PMC8728848:
# Shown is part of a subset that was picked to be rich in the strongest signals.
# Key:
# Test in all cases: glycan array binding signal (z-score within array); higher = stronger binding
# Conditions in all cases: glycan notation: IUPAC condensed, linker removed
# [1] = target: Fuc(a1-2)Gal(b1-3)GalNAc(a1-3)[Fuc(a1-2)]Gal(b1-4)GlcNAc
# Outline: (§1)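 From the Consortium for Functional Glycomics database, 3228 arrays were curated, keeping only those whose protein sequence was available. Binding is given as a within-array Z-score averaged across arrays sharing a protein sequence and across linkers. Negative Z-scores can be read as non-binding.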
# [2] = target: Fuc(a1-2)Gal(b1-3)GalNAc(b1-3)Gal
# Outline: as §1
# [3] = target: Fuc(a1-2)Gal(b1-3)GalNAc(b1-4)[Neu5Ac(a2-3)]Gal(b1-4)Glc
# Outline: as §1
# [4] = target: Fuc(a1-2)Gal(b1-3)GlcNAc(b1-2)Man(a1-3)[Fuc(a1-2)Gal(b1-3)GlcNAc(b1-2)Man(a1-6)]Man(b1-4)GlcNAc(b1-4)[Fuc(a1-6)]GlcNAc
# Outline: as §1
# [5] = target: Fuc(a1-2)Gal(b1-3)[Fuc(a1-4)]GlcNAc(b1-2)Man(a1-3)[Fuc(a1-2)Gal(b1-3)[Fuc(a1-4)]GlcNAc(b1-2)Man(a1-3)]Man(b1-4)GlcNAc(b1-4)GlcNAc
# Outline: as §1
# Fuc(a1-2)Gal(b1-4)Glc6S = target: Fuc(a1-2)Gal(b1-4)Glc6S
# Outline: as §1
# [6] = target: Fuc(a1-2)Gal(b1-4)GlcNAc(b1-2)Man(a1-3)[Fuc(a1-2)Gal(b1-4)GlcNAc(b1-2)Man(a1-6)]Man(b1-4)GlcNAc(b1-4)[Fuc(a1-6)]GlcNAc
# Outline: as §1
# [7] = target: Fuc(a1-2)Gal(b1-4)GlcNAc(b1-3)Gal(b1-4)GlcNAc(b1-2)Man(a1-3)[Fuc(a1-2)Gal(b1-4)GlcNAc(b1-3)Gal(b1-4)GlcNAc(b1-2)Man(a1-6)]Man(b1-4)GlcNAc(b1-4)GlcNAc
# Outline: as §1
# [8] = target: Fuc(a1-2)Gal(b1-4)[Fuc(a1-3)]GlcNAc(b1-3)GalNAc
# Outline: as §1
# [9] = target: Fuc(a1-2)Gal6S(b1-3)GlcNAc6S
# Outline: as §1
# [10] = target: Fuc(a1-2)[Gal(a1-3)]Gal(b1-4)GlcNAc(b1-3)[Fuc(a1-2)[Gal(a1-3)]Gal(b1-4)GlcNAc(b1-6)]GalNAc
# Outline: as §1
# [11] = target: Fuc(a1-2)[Gal(a1-3)]Gal(b1-4)[Fuc(a1-3)]Glc
# Outline: as §1
# [12] = target: Fuc(a1-2)[GalNAc(a1-3)]Gal(b1-3)GlcNAc(b1-6)GalNAc
# Outline: as §1
# [13] = target: Fuc(a1-2)[GalNAc(a1-3)]Gal(b1-4)Glc
# Outline: as §1
# [14] = target: Fuc(a1-2)[GalNAc(a1-3)]Gal(b1-4)GlcNAc
# Outline: as §1
# [15] = target: Fuc(a1-2)[GalNAc(a1-3)]Gal(b1-4)GlcNAc(b1-2)Man
# Outline: as §1
# [16] = target: Fuc(a1-3)[Gal(b1-4)]GlcNAc(b1-3)Gal(b1-4)[Fuc(a1-3)]GlcNAc
# Outline: as §1
# [17] = target: Fuc(a1-3)[Gal(b1-4)]GlcNAc(b1-6)GalNAc
# Outline: as §1
# [18] = target: Fuc(a1-3)[Gal3S(b1-4)]GlcNAc6S
# Outline: as §1
# Fuc(a1-4)GlcNAc = target: Fuc(a1-4)GlcNAc
# Outline: as §1
# Gal(b1-3)Gal = target: Gal(b1-3)Gal
# Outline: as §1
# Gal(b1-3)Gal(b1-4)GlcNAc = target: Gal(b1-3)Gal(b1-4)GlcNAc
# Outline: as §1
# [19] = target: Gal(b1-3)GalNAc(a1-3)[Fuc(a1-2)]Gal(b1-4)GlcNAc
# Outline: as §1
# [20] = target: Gal(b1-3)GlcNAc(b1-3)Gal(b1-4)GlcNAc(b1-6)[Gal(b1-3)GlcNAc(b1-3)]Gal(b1-4)Glc
# Outline: as §1
# [21] = target: Gal(b1-3)[Neu5Ac(a2-6)]GlcNAc(b1-4)Gal(b1-4)Glc
# Outline: as §1
# Gal(b1-4)Gal = target: Gal(b1-4)Gal
# Outline: as §1
# [22] = target: Gal(b1-4)GlcNAc(b1-2)Man(a1-3)[GlcNAc(b1-4)][Gal(b1-4)GlcNAc(b1-2)Man(a1-6)]Man(b1-4)GlcNAc(b1-4)GlcNAc
# Outline: as §1
# [23] = target: Gal(b1-4)GlcNAc(b1-2)[Gal(b1-4)GlcNAc(b1-6)]Man(a1-6)[Gal(b1-4)GlcNAc(b1-2)Man(a1-3)]Man(b1-4)GlcNAc(b1-4)GlcNAc
# Outline: as §1
# [24] = target: Gal(b1-4)GlcNAc(b1-2)[Gal(b1-4)GlcNAc(b1-6)]Man(a1-6)[Gal(b1-4)GlcNAc(b1-2)Man(a1-3)]Man(b1-4)GlcNAc(b1-4)[Fuc(a1-6)]GlcNAc
# Outline: as §1
# [25] = target: Gal(b1-4)GlcNAc(b1-3)Gal(b1-4)GlcNAc
# Outline: as §1
binder,measurement,setting,value
SabA (Helicobacter pylori) (protein) MGSSHHHHHHSSGLVPRGSHMENLYFQGEDNGFFVSAGYQIGEAVQMVKNTGELKNLNEKYEQLSQYLNQVASLKQSIQNANNIELVNSSLNYLKSFTNNNYNSTTQSPIFNAVQAVITSVLGFWSLYAGNYFTFFVGKKVGDSGQPASVQGNPPFKTIIENCSGIENCAMDQTTYDKMKKLAEDLQAAQTNSATKGNNLCALSGCAATDSTSNPPNSTVSNALNLAQQLMDLIANTKTAMMWKNIVISGVSNTSGAITSTNYPTQYAVFNNIKAMIPILQQAVTLSQSNHTLSASLQAQATGSQTNPKFAKDIYTFAQNQKQVISYAQDIFNLFNSIPAEQYKYLEKAYLKIPNAGSTPTNPYRQVVNLNQEVQTIKNNVSYYGNRVDAALSVARDVYNLKSNQAEIVTAYNDAKTLSEEISKLPHNQVNTKDIVTLPYDKNAPAAGQSNYQINPEQQSNLNQALAAMSNNPFKKVGMISSQNNNGA,glycan array binding signal (z-score),[1],0.026
same,glycan array binding signal (z-score),[2],-0.181
same,glycan array binding signal (z-score),[3],0.208
same,glycan array binding signal (z-score),[4],1.55
same,glycan array binding signal (z-score),[5],3.91
same,glycan array binding signal (z-score),Fuc(a1-2)Gal(b1-4)Glc6S,0.21
same,glycan array binding signal (z-score),[6],2.49
same,glycan array binding signal (z-score),[7],0.579
same,glycan array binding signal (z-score),[8],2.43
same,glycan array binding signal (z-score),[9],3.74
same,glycan array binding signal (z-score),[10],2.78
same,glycan array binding signal (z-score),[11],-0.48
same,glycan array binding signal (z-score),[12],-0.962
same,glycan array binding signal (z-score),[13],-0.596
same,glycan array binding signal (z-score),[14],-0.145
same,glycan array binding signal (z-score),[15],-0.319
same,glycan array binding signal (z-score),[16],1.26
same,glycan array binding signal (z-score),[17],1.95
same,glycan array binding signal (z-score),[18],-0.083
same,glycan array binding signal (z-score),Fuc(a1-4)GlcNAc,2.89
same,glycan array binding signal (z-score),Gal(b1-3)Gal,-0.298
same,glycan array binding signal (z-score),Gal(b1-3)Gal(b1-4)GlcNAc,-0.637
same,glycan array binding signal (z-score),[19],-0.576
same,glycan array binding signal (z-score),[20],-0.24
same,glycan array binding signal (z-score),[21],0.532
same,glycan array binding signal (z-score),Gal(b1-4)Gal,0.204
same,glycan array binding signal (z-score),[22],-0.111
same,glycan array binding signal (z-score),[23],0.291
same,glycan array binding signal (z-score),[24],0.877
same,glycan array binding signal (z-score),[25],-0.924
